Results as given in PubChem BioAssay (EPA / NIEHS).
Values joined by “and” are separate entries in the source; they are usually repeats but may differ in a detail not shown here. Equal values may be shown once. Records with an inconclusive call do not appear. A structure can be active in one record and inactive in another. Active and inactive are the calls of the source. How the source made its calls, unless noted: active means hit-call score of the fitted dose curve at least 0.9, where 1 is the maximum; inactive means score below 0.9.

What was measured:
[1] = ATG_GLI_CIS: Attagene CIS-FACTORIAL HepG2 Assay for human Zinc Finger Protein GLI1 (AID 2282945); conditions: HepG2, Attagene cis-factorial reporter mRNA, GLI element; actives raise or lower the signal
Summary of the method: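 HepG2 cells transiently transfected with cis-promoter multiplexed reporter units report endogenous transcription factor activity. After 24 h chemical exposure, reporter mRNA was quantified by RT-PCR, 6-FAM labelling, HpaI digestion and capillary electrophoresis, with bidirectional fitting against DMSO.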

[2] = ATG_M_32_CIS: Attagene CIS-FACTORIAL HepG2 Assay for M32 Transcription Factor (Internal Marker) (AID 2282949); conditions: HepG2 Attagene cis-factorial M32 reporter, mRNA; actives raise or lower the signal;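 further: background control marker of the multiplexed CIS panel rather than a real target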
Summary of the method: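 Internal background marker read-out: RT-PCR/capillary electrophoresis fluorescence of reporter transcripts from transiently transfected HepG2 cells after 24 h chemical exposure. Activity fitted bidirectionally relative to DMSO negative control.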

[3] = target: Hypoxia-inducible factor 1-alpha (Homo sapiens) (UniProt Q16665); assay: ATG_HIF1a_CIS: Attagene CIS-FACTORIAL HepG2 Assay for human Hypoxia Inducible Factor 1 (HIF1A) (AID 2282951); conditions: HepG2 Attagene cis-factorial HIF1a reporter transcription; actives raise or lower the signal
Summary of the method: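 Measures endogenous transcription-factor activity through cis-regulated reporter mRNA in HepG2. Cells dosed 24 h; transcripts quantified by RT-PCR with 6-FAM-labelled products separated by capillary electrophoresis; DMSO serves as negative control.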

[4] = ATG_M_06_TRANS: Attagene TRANS-FACTORIAL HepG2 Assay for M06 Transcription Factor (Internal Marker) (AID 2282983; active means hit-call score of the fitted dose curve at least 0.9, where 1 is the maximum); conditions: HepG2 Attagene TRANS M06 internal marker reporter
Summary of the method: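 Measured by capillary electrophoresis of fluorescently labelled RT-PCR products, this endpoint reflects reporter mRNA in HepG2 cells harbouring exogenous NR-GAL4 reporter constructs after 24 h exposure, with DMSO as baseline.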

[5] = target: Cellular tumor antigen p53 (Homo sapiens) (UniProt P04637); assay: ATG_p53_CIS: Attagene CIS-FACTORIAL HepG2 Assay for human p53 Transcription Factor (AID 2282994); conditions: HepG2 p53 cis-element reporter, Attagene mRNA; actives raise or lower the signal
Summary of the method: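 Using HepG2 hepatoma cells carrying cis-acting multiplexed reporters, mRNA induction is detected after a 24 h exposure. Gain- and loss-of-signal responses are fitted relative to DMSO-treated cells.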

[6] = BSK_3C_TissueFactor: BioMAP Diversity Plus: 3C Assay for Tissue Factor Biomarker Activity (AID 2282997); conditions: BioMAP 3C HUVEC, tissue factor biomarker readout; actives raise or lower the signal
Summary of the method: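 Values derive from bidirectional curve fitting against DMSO of Tissue Factor ELISA signals, taken 24 h after dosing primary human umbilical vein endothelial cells.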

[7] = read-out: Intercellular Adhesion Molecule 1 (ICAM1), ICAM1 (gene 3383); assay: BSK_3C_ICAM1: BioMAP Diversity Plus: 3C Assay for Intercellular Adhesion Molecule 1 (ICAM1) Biomarker Activity (AID 2283003); conditions: primary human endothelial cells (HUVEC); actives raise or lower the signal
Summary of the method: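 Primary human umbilical vein endothelial cells in the BioMAP 3C system were exposed to chemicals for 24 h, then ICAM-1 was quantified by ELISA. Activity was fitted bidirectionally against the DMSO negative control baseline.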

[8] = read-out: Human Leukocyte Antigen - DR isotype (HLADR), HLA-DRA (gene 3122); assay: BSK_3C_HLADR: BioMAP Diversity Plus: 3C Assay for Human Leukocyte Antigen - DR isotype (HLADR) Biomarker Activity (AID 2283019); conditions: primary human endothelial cells (HUVEC); actives raise or lower the signal;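 on outcome: ELISA of cell-surface HLA-DR on HUVEC 24 h after dosing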
Summary of the method: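 Endothelial cells from human umbilical vein are treated with test chemical; after 24 h, HLA-DR levels are measured by ELISA. Data are fitted in both directions using DMSO as the baseline.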

[9] = read-out: Matrix Metallopeptidase 1 (MMP1), MMP1 (gene 4312); assay: BSK_BE3C_MMP1: BioMAP Diversity Plus: BE3C Assay for Matrix Metallopeptidase 1 (MMP1) Biomarker Activity (AID 2283024); conditions: primary human bronchial epithelial cells; actives raise or lower the signal
Summary of the method: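 Primary human bronchial epithelial cells were dosed with test chemicals, and MMP1 levels were measured by ELISA 24 h later. Data were fitted bidirectionally against DMSO as the negative control and activity baseline.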

[10] = read-out: Urokinase-type plasminogen activator receptor (uPAR), PLAUR (gene 5329); assay: BSK_4H_uPAR: BioMAP Diversity Plus: 4H Assay for Urokinase-type plasminogen activator receptor (uPAR) Biomarker Activity (AID 2283030); conditions: primary human endothelial cells (HUVEC); actives raise or lower the signal
Summary of the method: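 Chemicals are dosed onto human vascular endothelial primary cells (umbilical vein). After 24 h, uPAR is read by ELISA. Gain or loss of signal is fitted relative to DMSO.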

[11] = read-out: Monokine induced gamma interferon (MIG), CXCL9 (gene 4283); assay: BSK_CASM3C_MIG: BioMAP Diversity Plus: CASM3C Assay for Monokine induced gamma interferon (MIG) Biomarker Activity (AID 2283048); conditions: primary human coronary artery smooth muscle cells; actives raise or lower the signal;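 further: MIG protein level measured by ELISA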
[12] = read-out: serum amyloid A (SAA), SAA1 (gene 6288); assay: BSK_CASM3C_SAA: BioMAP Diversity Plus: CASM3C Assay for serum amyloid A (SAA) Biomarker Activity (AID 2283049); conditions: primary human coronary artery smooth muscle cells; actives raise or lower the signal;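 further: SAA protein level quantified by ELISA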
[13] = read-out: Thrombomodulin, THBD (gene 7056); assay: BSK_CASM3C_Thrombomodulin: BioMAP Diversity Plus: CASM3C Assay for Thrombomodulin Biomarker Activity (AID 2283051); conditions: primary human coronary artery smooth muscle cells; actives raise or lower the signal;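 further: thrombomodulin protein level measured by ELISA 24 h after dosing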
[14] = read-out: Tissue Factor, F3 (gene 2152); assay: BSK_LPS_TissueFactor: BioMAP Diversity Plus: LPS Assay for Tissue Factor Biomarker Activity (AID 2283084); conditions: primary human HUVEC with PBMC; actives raise or lower the signal
Summary of the method: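 In this co-culture system of umbilical vein endothelium with PBMC, stimulated with LPS, cell-surface CD142 is detected by ELISA at 24 h. Endpoint values derive from bidirectional fitting, DMSO serving as baseline.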

[15] = read-out: Collagen I, COL1A1 (gene 1277); assay: BSK_hDFCGF_CollagenI: BioMAP Diversity Plus: hDFCGF Assay for Collagen I Biomarker Activity (AID 2284250); conditions: primary human foreskin fibroblasts
Summary of the method: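 Primary human foreskin fibroblasts (hDFCGF system) exposed to chemical for 24 h; Collagen I measured by ELISA. Activity fitted in the positive direction relative to DMSO baseline, with SRB total-protein staining in parallel cultures for overt cytotoxicity.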

[16] = read-out: Monocyte Chemoattractant Protein-1 (MCP1), CCL2 (gene 6347); assay: BSK_hDFCGF_MCP1: BioMAP Diversity Plus: hDFCGF Assay for Monocyte Chemoattractant Protein-1 (MCP1) Biomarker Activity (AID 2284285); conditions: primary human foreskin fibroblasts
Summary of the method: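 Human foreskin fibroblasts (hDFCGF system) were exposed to compound and secreted MCP-1 was measured by ELISA after 24 hours. Activity was fitted relative to DMSO. Cytotoxicity was checked by SRB total-protein staining in parallel cultures.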

[17] = target: Hepatocyte nuclear factor 6 (Homo sapiens) (UniProt Q9UBC0); assay: ATG_HNF6_CIS: Attagene CIS-FACTORIAL HepG2 Assay for human Hepatocyte Nuclear Factor 6 (HNF6) (AID 2282952); conditions: HepG2 Attagene cis-factorial HNF6 reporter transcription; actives raise or lower the signal
Summary of the method: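 Reporter mRNA induction or loss in HepG2 after 24 h exposure; transient cis-MRTU transfection; fragments quantified by capillary electrophoresis; bidirectional analysis, DMSO as negative control.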

[18] = ATG_MRE_CIS: Attagene CIS-FACTORIAL HepG2 Assay for human Metal Responsive Element (MRE) (AID 2282954); conditions: HepG2 MRE cis-reporter transcription, Attagene multiplex; actives raise or lower the signal
Summary of the method: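 HepG2 cells transiently transfected with multiple cis-element reporter units measure endogenous MTF1-driven transcription. After 24 h compound exposure, reporter mRNA is quantified by RT-PCR with 6-FAM labelling, HpaI digestion and capillary electrophoresis; bidirectional fits versus DMSO.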

[19] = ATG_VDRE_CIS: Attagene CIS-FACTORIAL HepG2 Assay for human Vitamin D Receptor Element (VDRE) (AID 2282968); conditions: HepG2 VDRE cis-reporter transcription, actives raise or lower the signal
Summary of the method: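 HepG2 cells transiently transfected with cis-element reporter units, dosed 24 h; reporter mRNA measured by RT-PCR, 6-FAM labeling, HpaI digestion and capillary electrophoresis. Activity fitted bidirectionally against DMSO baseline.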

[20] = target: Nuclear respiratory factor 1 (Homo sapiens) (UniProt Q16656); assay: ATG_NRF1_CIS: Attagene CIS-FACTORIAL HepG2 Assay for human Nuclear Respiratory Factor 1 (NRF1) Orphan Gene (AID 2282987); conditions: HepG2 NRF1 cis-element reporter, Attagene multiplex; actives raise or lower the signal
Summary of the method: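 Fluorescence intensity of labelled reporter cDNA fragments, resolved by capillary electrophoresis, served as readout for NRF1 cis-element activity. Transiently transfected HepG2 cells were dosed for 24 hours; activity in either direction was fitted against DMSO negative control.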

Sequence of Nuclear respiratory factor 1 (Homo sapiens) (Q16656 whole entry, looked up, the tested form may be a part): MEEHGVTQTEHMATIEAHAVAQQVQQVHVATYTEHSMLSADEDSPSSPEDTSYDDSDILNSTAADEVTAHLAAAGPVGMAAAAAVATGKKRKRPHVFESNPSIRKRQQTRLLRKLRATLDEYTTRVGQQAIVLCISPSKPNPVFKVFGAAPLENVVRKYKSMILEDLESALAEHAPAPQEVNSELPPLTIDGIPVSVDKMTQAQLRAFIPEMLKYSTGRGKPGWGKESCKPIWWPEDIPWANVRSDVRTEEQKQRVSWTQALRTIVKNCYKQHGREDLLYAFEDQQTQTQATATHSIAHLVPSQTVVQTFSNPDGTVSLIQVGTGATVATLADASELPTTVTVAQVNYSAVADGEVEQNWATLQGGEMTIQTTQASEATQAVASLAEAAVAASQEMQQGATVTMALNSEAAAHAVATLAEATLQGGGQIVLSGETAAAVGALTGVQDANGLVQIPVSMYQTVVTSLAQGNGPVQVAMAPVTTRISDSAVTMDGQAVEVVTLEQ
Sequence of Hepatocyte nuclear factor 6 (Homo sapiens) (Q9UBC0 whole entry, looked up, the tested form may be a part): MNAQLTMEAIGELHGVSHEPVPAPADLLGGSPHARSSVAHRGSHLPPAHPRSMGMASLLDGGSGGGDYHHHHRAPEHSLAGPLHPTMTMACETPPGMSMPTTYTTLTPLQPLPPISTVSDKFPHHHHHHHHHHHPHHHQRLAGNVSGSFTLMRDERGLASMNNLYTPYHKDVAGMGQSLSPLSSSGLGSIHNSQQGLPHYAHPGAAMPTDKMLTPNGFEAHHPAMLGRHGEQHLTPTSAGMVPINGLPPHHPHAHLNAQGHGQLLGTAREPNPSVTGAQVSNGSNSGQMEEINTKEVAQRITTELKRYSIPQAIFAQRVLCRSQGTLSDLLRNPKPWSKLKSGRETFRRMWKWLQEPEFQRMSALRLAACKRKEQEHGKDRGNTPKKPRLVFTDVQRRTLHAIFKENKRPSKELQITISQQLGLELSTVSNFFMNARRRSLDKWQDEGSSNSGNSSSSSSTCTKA
Sequence of Cellular tumor antigen p53 (Homo sapiens) (P04637 whole entry, looked up): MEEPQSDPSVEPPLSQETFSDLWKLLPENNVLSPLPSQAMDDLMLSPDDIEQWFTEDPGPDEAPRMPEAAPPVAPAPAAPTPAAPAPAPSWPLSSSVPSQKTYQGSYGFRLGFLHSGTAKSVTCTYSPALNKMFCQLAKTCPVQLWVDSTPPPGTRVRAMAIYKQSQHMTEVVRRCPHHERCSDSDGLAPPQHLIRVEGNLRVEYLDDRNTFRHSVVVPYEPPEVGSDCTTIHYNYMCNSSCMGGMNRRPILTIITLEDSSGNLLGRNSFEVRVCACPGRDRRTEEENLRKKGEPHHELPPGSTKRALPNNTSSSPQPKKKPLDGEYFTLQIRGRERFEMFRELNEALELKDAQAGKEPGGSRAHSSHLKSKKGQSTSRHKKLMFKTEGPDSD
Sequence of Hypoxia-inducible factor 1-alpha (Homo sapiens) (Q16665 whole entry, looked up): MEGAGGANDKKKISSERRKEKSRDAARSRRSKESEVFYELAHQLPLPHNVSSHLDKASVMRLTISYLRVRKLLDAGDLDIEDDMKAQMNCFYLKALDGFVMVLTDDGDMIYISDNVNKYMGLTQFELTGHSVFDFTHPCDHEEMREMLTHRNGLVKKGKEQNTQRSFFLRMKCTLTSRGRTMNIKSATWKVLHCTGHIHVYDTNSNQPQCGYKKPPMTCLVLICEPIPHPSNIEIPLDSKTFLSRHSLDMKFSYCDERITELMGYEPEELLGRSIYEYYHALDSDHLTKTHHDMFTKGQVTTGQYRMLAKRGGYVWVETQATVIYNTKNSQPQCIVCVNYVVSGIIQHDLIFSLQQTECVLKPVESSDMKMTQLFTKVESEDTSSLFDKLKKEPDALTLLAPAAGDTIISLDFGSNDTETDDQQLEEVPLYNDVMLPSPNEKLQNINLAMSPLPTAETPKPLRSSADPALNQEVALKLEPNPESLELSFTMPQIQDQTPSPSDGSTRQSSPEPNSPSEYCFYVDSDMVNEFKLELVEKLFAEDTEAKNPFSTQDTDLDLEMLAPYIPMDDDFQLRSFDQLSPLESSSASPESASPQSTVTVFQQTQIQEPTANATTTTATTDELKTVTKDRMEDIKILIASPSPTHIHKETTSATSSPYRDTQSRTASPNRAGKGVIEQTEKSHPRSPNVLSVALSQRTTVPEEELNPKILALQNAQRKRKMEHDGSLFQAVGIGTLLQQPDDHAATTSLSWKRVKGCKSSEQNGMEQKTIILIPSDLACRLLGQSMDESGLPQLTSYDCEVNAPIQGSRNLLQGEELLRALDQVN

COc1ccc2ccccc2c1
outcome [1]: inactive | outcome [2]: inactive | outcome [3]: inactive | outcome [4]: inactive | outcome [5]: inactive

CCCCC(CC)COC(=O)C=Cc1ccc(OC)cc1 (stereo unspecified)
AC50 [6]: 5.17 µM (active) and 7.14 µM (active) | outcome [7]: inactive | AC50 [8]: 30.4 µM (active) and 22.1 µM (active) | outcome [9]: inactive | outcome [10]: inactive | AC50 [11]: 32.4 µM (active) | outcome [11]: inactive | AC50 [12]: 32.3 µM (active) | outcome [12]: inactive | outcome [13]: inactive | AC50 [14]: 7.72 µM (active) | outcome [14]: inactive | AC50 [15]: 9.37 µM (active) | outcome [15]: inactive | AC50 [16]: 8.08 µM (active) | outcome [16]: inactive

OC(C(F)(F)F)(C(F)(F)F)C(O)(C(F)(F)F)C(F)(F)F
AC50 [6]: 23.7 µM (active) and 22.6 µM (active) | AC50 [7]: 40.6 µM (active) | outcome [7]: inactive | AC50 [8]: 29.4 µM (active) and 26.4 µM (active) | outcome [9]: inactive | AC50 [10]: 12.7 µM (active) and 15.4 µM (active) | AC50 [11]: 39.8 µM (active) and 30 µM (active) | outcome [12]: inactive | AC50 [13]: 30 µM (active) | outcome [13]: inactive | AC50 [14]: 30 µM (active) | AC50 [15]: 30 µM (active) | outcome [15]: inactive | AC50 [16]: 7.94 µM (active) | outcome [16]: inactive

C1CN(CCOCCN2CCOCC2)CCO1
outcome [6]: inactive | outcome [7]: inactive | outcome [8]: inactive | outcome [9]: inactive | outcome [10]: inactive | AC50 [11]: 1.82 µM (active) | outcome [11]: inactive | outcome [12]: inactive | outcome [13]: inactive | outcome [14]: inactive | outcome [15]: inactive | outcome [16]: inactive

CCCCCCOC(=O)CCCCCCCC(=O)OCCCCCC
outcome [1]: inactive | outcome [2]: inactive | outcome [3]: inactive | outcome [17]: inactive | outcome [18]: inactive | outcome [19]: inactive | outcome [4]: inactive | outcome [20]: inactive

CCC[Si](OC(C)=O)(OC(C)=O)OC(C)=O
outcome [6]: inactive | outcome [7]: inactive | outcome [8]: inactive | outcome [9]: inactive | outcome [10]: inactive | outcome [11]: inactive | outcome [12]: inactive | outcome [13]: inactive | outcome [14]: inactive | outcome [15]: inactive | outcome [16]: inactive

C[Si](C)(C)O[Si](C)(C)O[Si](C)(C)C
outcome [1]: inactive | outcome [2]: inactive | outcome [3]: inactive | outcome [17]: inactive | outcome [18]: inactive | outcome [19]: inactive | outcome [4]: inactive | outcome [5]: inactive

CCCC[N+]1(C)CCCC1
outcome [1]: inactive | outcome [3]: inactive | outcome [17]: inactive | outcome [18]: inactive | outcome [4]: inactive | outcome [20]: inactive | outcome [5]: inactive

CC/C=C\CCO
outcome [3]: inactive | outcome [17]: inactive | outcome [18]: inactive | outcome [19]: inactive | outcome [4]: inactive | outcome [5]: inactive

Cc1c(C(N)=O)cc([N+](=O)[O-])cc1[N+](=O)[O-]
outcome [6]: inactive | outcome [7]: inactive | outcome [8]: inactive | outcome [9]: inactive | outcome [10]: inactive | outcome [11]: inactive | outcome [12]: inactive | outcome [13]: inactive | outcome [14]: inactive | outcome [15]: inactive | outcome [16]: inactive

COc1cc(CNC(=O)CCCC/C=C/C(C)C)ccc1O
outcome [6]: inactive | outcome [7]: inactive | AC50 [8]: 20 µM (active) and 9.23 µM (active) | AC50 [9]: 14.4 µM (active) and 14 µM (active) | outcome [10]: inactive | outcome [11]: inactive | outcome [12]: inactive | outcome [13]: inactive | outcome [14]: inactive | outcome [15]: inactive | AC50 [16]: 0.508 µM (active) | outcome [16]: inactive

F[B-](F)(F)F
outcome [1]: inactive | outcome [3]: inactive | outcome [17]: inactive | outcome [18]: inactive | outcome [19]: inactive

CN(C)N=Nc1ccccc1
outcome [1]: inactive | outcome [2]: inactive | outcome [3]: inactive | outcome [17]: inactive | outcome [18]: inactive | outcome [19]: inactive | outcome [20]: inactive | outcome [5]: inactive

CCCc1c(OCCCCc2nn[nH]n2)ccc(C(C)=O)c1O
outcome [1]: inactive | outcome [2]: inactive | outcome [17]: inactive | outcome [19]: inactive | outcome [4]: inactive | outcome [20]: inactive | outcome [5]: inactive
